Measurements from PubChem BioAssay (NCI).
This is part of a sample that, as a whole, favours compounds with a hit. Of some 83,000 tested, about 20% had one in any assay.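 Compound tested at a single concentration for 48 hours in 96-well plates; a percent growth value below 10 was scored as active.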 The source made the active and inactive calls.

Tests used:
Assay in all cases: NCI-60 one-dose screen, 48 h (100 = growth as untreated, 0 = no growth, -100 = all killed)
Settings in all cases: 10 µM unless noted
SR leukemia = test system: SR leukemia
RPMI-8226 leukemia = test system: RPMI-8226 leukemia
OVCAR-8 ovarian = test system: OVCAR-8 ovarian
OVCAR-5 ovarian = test system: OVCAR-5 ovarian
OVCAR-4 ovarian = test system: OVCAR-4 ovarian
SK-OV-3 ovarian = test system: SK-OV-3 ovarian
IGROV1 ovarian = test system: IGROV1 ovarian
OVCAR-3 ovarian = test system: OVCAR-3 ovarian
HS 578T breast = test system: HS 578T breast
NCI/ADR-RES ovarian = test system: NCI/ADR-RES ovarian
T-47D breast = test system: T-47D breast
BT-549 breast = test system: BT-549 breast
MDA-MB-435 melanoma = test system: MDA-MB-435 melanoma
SW-620 colon = test system: SW-620 colon
MCF7 breast = test system: MCF7 breast
HCT-116 colon = test system: HCT-116 colon
HCC-2998 colon = test system: HCC-2998 colon
KM12 colon = test system: KM12 colon

Measured: growth

Nc1c(C(=O)Nc2cccc3ccncc23)sc2nc3c(cc12)C(=O)CCC3
active: OVCAR-3 ovarian 3.84% | MDA-MB-435 melanoma -35%
inactive: SR leukemia 33.3% | RPMI-8226 leukemia 64.6% | OVCAR-8 ovarian 68.1% | OVCAR-5 ovarian 68.5% | OVCAR-4 ovarian 80.7% | SK-OV-3 ovarian 35.3% | IGROV1 ovarian 57.8% | HS 578T breast 21.3% | NCI/ADR-RES ovarian 68.4% | T-47D breast 48.5% | BT-549 breast 50.6% | SW-620 colon 31.1% | MCF7 breast 21.5% | HCT-116 colon 43.4% | HCC-2998 colon 77.2% | KM12 colon 30.8%

COc1cc(/C=N/NC(=O)c2ccccc2Nc2cccc(C(F)(F)F)c2)ccc1O
inactive: RPMI-8226 leukemia 78.3% | OVCAR-8 ovarian 93.9% | OVCAR-5 ovarian 89.2% | OVCAR-4 ovarian 50% | SK-OV-3 ovarian 69.6% | IGROV1 ovarian 111% | OVCAR-3 ovarian 80.6% | HS 578T breast 106% | NCI/ADR-RES ovarian 75.4% | T-47D breast 55.6% | BT-549 breast 102% | MDA-MB-435 melanoma 81.4% | SW-620 colon 101% | MCF7 breast 83.9% | HCT-116 colon 67.2% | HCC-2998 colon 91.4% | KM12 colon 79.5%
active: SR leukemia -66.4%

COc1ccc(-c2nc(N/N=C/c3ccco3)nc(N3CCOCC3)c2C#N)cc1
inactive: SR leukemia 60.2% | RPMI-8226 leukemia 64% | OVCAR-8 ovarian 88.6% | OVCAR-5 ovarian 89.6% | OVCAR-4 ovarian 78% | SK-OV-3 ovarian 64.6% | IGROV1 ovarian 37.3% | OVCAR-3 ovarian 70.2% | HS 578T breast 80.6% | NCI/ADR-RES ovarian 86.4% | T-47D breast 54.2% | BT-549 breast 78.5% | MDA-MB-435 melanoma 91.7% | SW-620 colon 89.8% | MCF7 breast 35.2% | HCT-116 colon 89.1% | HCC-2998 colon 92.2% | KM12 colon 86.7%

Cc1cn(-c2cc(C(=O)Nc3cccc(C#Cc4cccc5[nH]nc(N)c45)c3)cc(C(F)(F)F)c2)cn1
inactive: SR leukemia 49.9% | RPMI-8226 leukemia 20.1% | OVCAR-8 ovarian 48.8% | OVCAR-5 ovarian 44.2% | OVCAR-4 ovarian 38% | SK-OV-3 ovarian 72.6% | IGROV1 ovarian 25.5% | OVCAR-3 ovarian 77.7% | HS 578T breast 39.4% | NCI/ADR-RES ovarian 98.6% | T-47D breast 54.2% | BT-549 breast 43.2% | MDA-MB-435 melanoma 41.7% | SW-620 colon 43.1% | MCF7 breast 64.8% | HCT-116 colon 23.3% | HCC-2998 colon 62.8% | KM12 colon 64.6%

COc1ccc(CC(C)=C(c2ccc(OCCN(C)C)cc2)c2ccc(OCCN(C)C)cc2)cc1
active: SR leukemia -13.2%
inactive: RPMI-8226 leukemia 56.2% | OVCAR-8 ovarian 86% | OVCAR-5 ovarian 86.8% | OVCAR-4 ovarian 90.1% | SK-OV-3 ovarian 85.7% | IGROV1 ovarian 74.6% | OVCAR-3 ovarian 83.8% | HS 578T breast 74.6% | NCI/ADR-RES ovarian 86.4% | T-47D breast 84.5% | BT-549 breast 78.3% | MDA-MB-435 melanoma 61.9% | SW-620 colon 48.1% | MCF7 breast 69.7% | HCT-116 colon 22% | HCC-2998 colon 89% | KM12 colon 75.5%

CCN(CC)CCSCCCNc1c(C)cnc2cc(Cl)ccc12
inactive: SR leukemia 30.9% | RPMI-8226 leukemia 83% | OVCAR-8 ovarian 93.2% | OVCAR-5 ovarian 98.4% | OVCAR-4 ovarian 86% | SK-OV-3 ovarian 108% | IGROV1 ovarian 85.4% | OVCAR-3 ovarian 82.5% | HS 578T breast 102% | NCI/ADR-RES ovarian 82.5% | T-47D breast 96.5% | BT-549 breast 85.6% | MDA-MB-435 melanoma 85.1% | SW-620 colon 88.3% | MCF7 breast 79.4% | HCT-116 colon 52.9% | HCC-2998 colon 91% | KM12 colon 91.6%

COc1cc(-c2nc3sccn3c2-c2ccnc(NCCNS(=O)(=O)c3ccc(F)cc3)n2)ccc1F
inactive: OVCAR-5 ovarian 56% | OVCAR-4 ovarian 10.8% | SK-OV-3 ovarian 22.9% | OVCAR-3 ovarian 25.3% | HS 578T breast 28.4% | BT-549 breast 10.5% | SW-620 colon 26.9% | HCC-2998 colon 43.5%
active: SR leukemia 8.1% | RPMI-8226 leukemia -39.4% | OVCAR-8 ovarian -9.78% | IGROV1 ovarian 3.95% | NCI/ADR-RES ovarian 8.6% | T-47D breast -3.67% | MDA-MB-435 melanoma 2.5% | MCF7 breast 5.83% | HCT-116 colon 6.58% | KM12 colon 9.07%

CN(C)C(=O)OCc1nc2c(N3CCOCC3)nc(-c3ccccc3)nc2n1C
inactive: SK-OV-3 ovarian 59.7%
active: SR leukemia 4.42% | RPMI-8226 leukemia -30% | OVCAR-8 ovarian -5.95% | OVCAR-5 ovarian -85.5% | OVCAR-4 ovarian -82.2% | IGROV1 ovarian -95.2% | OVCAR-3 ovarian -78.1% | HS 578T breast -35.2% | NCI/ADR-RES ovarian -8.35% | T-47D breast -50.3% | BT-549 breast -31.1% | MDA-MB-435 melanoma -89.1% | SW-620 colon -77.7% | MCF7 breast -60% | HCT-116 colon -56.6% | HCC-2998 colon -78.3% | KM12 colon -65.6%

CC(C)(O)C1CCCN1C(=O)c1ccccc1I (stereo not drawn)
inactive: SR leukemia 106% | RPMI-8226 leukemia 92.6% | OVCAR-8 ovarian 109% | OVCAR-5 ovarian 87.3% | OVCAR-4 ovarian 25.4% | SK-OV-3 ovarian 89.8% | IGROV1 ovarian 87.6% | OVCAR-3 ovarian 92.5% | HS 578T breast 85.7% | NCI/ADR-RES ovarian 87.8% | T-47D breast 85.7% | BT-549 breast 133% | MDA-MB-435 melanoma 93.2% | SW-620 colon 95.4% | MCF7 breast 91.6% | HCT-116 colon 68.9% | HCC-2998 colon 112% | KM12 colon 94.3%

COc1ccc(C2CC(c3cccc(Nc4ccncc4)c3)=NN2c2ccc(Cl)cc2)cc1 (stereo not drawn)
inactive: OVCAR-5 ovarian 74.1% | OVCAR-4 ovarian 37.7% | SK-OV-3 ovarian 63.9% | IGROV1 ovarian 23% | OVCAR-3 ovarian 39.6% | HS 578T breast 60.7% | NCI/ADR-RES ovarian 62.3% | T-47D breast 65.7% | BT-549 breast 105% | HCT-116 colon 108%
active: SR leukemia 1.94% | RPMI-8226 leukemia 0.0835% | OVCAR-8 ovarian -23.4% | MDA-MB-435 melanoma -85.4% | SW-620 colon -89.4% | MCF7 breast -16.8% | HCC-2998 colon -13.5% | KM12 colon -72.1%

Clc1ccc(N2N=C(c3cccc(Nc4ccncc4)c3)CC2c2ccc(Br)cc2)cc1 (stereo not drawn)
active: SR leukemia 1.87% | RPMI-8226 leukemia -2.67% | OVCAR-8 ovarian -18.7% | OVCAR-4 ovarian 0.0501% | IGROV1 ovarian 3.01% | MDA-MB-435 melanoma -83.1% | SW-620 colon -68.1% | MCF7 breast -51.5% | HCC-2998 colon -67.7% | KM12 colon -51%
inactive: OVCAR-5 ovarian 77.8% | SK-OV-3 ovarian 85.7% | OVCAR-3 ovarian 37.7% | HS 578T breast 60.5% | NCI/ADR-RES ovarian 39.6% | T-47D breast 48.7% | BT-549 breast 116% | HCT-116 colon 105%

FC(F)(F)c1cccc(Oc2ccc(Nc3ncnc4ccc(OCCCN5CCOCC5)cc34)cc2Cl)c1
inactive: SR leukemia 10.4% | RPMI-8226 leukemia 32% | OVCAR-8 ovarian 56.1% | OVCAR-5 ovarian 59.7% | OVCAR-4 ovarian 43.7% | SK-OV-3 ovarian 22.1% | IGROV1 ovarian 12.2% | OVCAR-3 ovarian 51.6% | HS 578T breast 72.4% | NCI/ADR-RES ovarian 49.9% | T-47D breast 32.7% | BT-549 breast 78.9% | MDA-MB-435 melanoma 43.2% | SW-620 colon 31.7% | MCF7 breast 28.7% | HCT-116 colon 28% | HCC-2998 colon 29.3% | KM12 colon 17.1%

O=C(CCN1CCCC1)Nc1ccc2c(NCc3ccc(F)cc3)c3ccccc3nc2c1
inactive: NCI/ADR-RES ovarian 70.3% | BT-549 breast 18.5%
active: SR leukemia -13.2% | RPMI-8226 leukemia -34.8% | OVCAR-8 ovarian 2.58% | OVCAR-5 ovarian 2.2% | OVCAR-4 ovarian -30.9% | SK-OV-3 ovarian -5.63% | IGROV1 ovarian -2.1% | OVCAR-3 ovarian -46.5% | HS 578T breast -9.73% | T-47D breast -5.76% | MDA-MB-435 melanoma -53.4% | SW-620 colon -31.3% | MCF7 breast -12.2% | HCT-116 colon -29.9% | HCC-2998 colon -32.5% | KM12 colon -6.48%

Fc1ccc(-n2cc(COc3ncnc4sc5c(c34)CCCC5)nn2)cc1Cl
inactive: SR leukemia 93.5% | RPMI-8226 leukemia 96% | OVCAR-8 ovarian 96.7% | OVCAR-5 ovarian 96.6% | OVCAR-4 ovarian 99.7% | SK-OV-3 ovarian 103% | IGROV1 ovarian 91.9% | OVCAR-3 ovarian 112% | HS 578T breast 104% | NCI/ADR-RES ovarian 95.1% | T-47D breast 95.1% | BT-549 breast 103% | MDA-MB-435 melanoma 99% | SW-620 colon 101% | MCF7 breast 95% | HCT-116 colon 101% | HCC-2998 colon 114% | KM12 colon 105%

Cc1cc(Nc2cccc(C(F)(F)F)c2)n2c(nc3ccccc32)c1C#N
active: T-47D breast 8.68%
inactive: SR leukemia 31.6% | RPMI-8226 leukemia 22.8% | OVCAR-8 ovarian 43% | OVCAR-5 ovarian 78% | OVCAR-4 ovarian 34.6% | SK-OV-3 ovarian 46.4% | IGROV1 ovarian 57.6% | OVCAR-3 ovarian 39.4% | HS 578T breast 68.5% | NCI/ADR-RES ovarian 47.9% | BT-549 breast 19.4% | MDA-MB-435 melanoma 45.5% | SW-620 colon 23.8% | MCF7 breast 36.3% | HCT-116 colon 39.6% | HCC-2998 colon 46.3% | KM12 colon 20.9%

Nc1nc(SN=Nc2ccc(S(N)(=O)=O)cc2)c2[nH]cnc2n1
active: SR leukemia 5.59% | RPMI-8226 leukemia -15.3% | SK-OV-3 ovarian 7.11% | OVCAR-3 ovarian -13.7% | MDA-MB-435 melanoma 7.71% | MCF7 breast 7.59% | HCC-2998 colon 5.53% | KM12 colon 5.31%
inactive: OVCAR-8 ovarian 11.2% | OVCAR-5 ovarian 19.4% | OVCAR-4 ovarian 34.7% | IGROV1 ovarian 39.8% | HS 578T breast 36.5% | NCI/ADR-RES ovarian 17.6% | T-47D breast 23.8% | BT-549 breast 36% | SW-620 colon 19.2% | HCT-116 colon 12.3%
